Compound activity (PubChem BioAssay)
697 NFkB inh: lowers PMA/ionomycin-induced NF-kB signal in 697 B cells. 697 B-cell NF-kB luciferase reporter, 16 h. inhibition, % at 4 µM. 0.33% of 330,000 active. AID 435022; in the data active = inhibition above about 35%
Gli-Sufu antag: blocks Gli-Sufu signaling in a luciferase reporter. Sufu-KO-LIGHT fibroblasts, Gli luciferase reporter luminescence. AID 588413. inhibition, % at 5 µM. 0.74% of 340,000 active;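 active = inhibition above about 55%, limit read from the data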;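 also: 0% = DMSO-treated cells and 100% = wells with medium but no cells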
CSC inhib: blocks cancer stem cells | 1.1% of 300,000 active | cancer stem cell-like cells viability, luminescence | inhibition, % at 7.5 µM; in the data active = inhibition above about 75%; tested in HMLE shEcad cells
aSyn UTR inh: 5' untranslated region of α-synuclein, MLPCN primary screen; alpha-synuclein 5'UTR reporter, inhibitor activity; inhibition, % (tested at 7.5 µM); 0.82% of 300,000 active; AID 1813; in the data active = inhibition above about 60%;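 also: H4 neuroglioblastoma cells stably carrying SNCA 5'UTR luciferase fusion; 0% = DMSO wells and 100% = positive control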
Mdm2 MdmX PPI: inhibitors of human Mdm2/MdmX interaction | inhibition, % at 8 µM | AID 485346 | SaOS-2 split-luciferase Mdm2/MdmX complementation, luminescence | 3% of 330,000 active | O15151+Q00987;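 active = inhibition of at least 50% at 8 µM in the primary screen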
Jurkat NFkB inh: lowers PMA/ionomycin-induced NF-kB signal in Jurkat cells; PMA/ionomycin-induced NF-kB luciferase reporter, luminescence; inhibition, % at 4 µM; 0.53% of 330,000 active; in the data active = inhibition above about 50%
An asterisk follows results filed as active; ? = inconclusive; / = not tested or not shown. Hits are enriched below; roughly 4.5% of the tested compounds scored in any of these assays.

SMILES | 697 NFkB inh | Gli-Sufu antag | CSC inhib | aSyn UTR inh | Mdm2 MdmX PPI | Jurkat NFkB inh
C(=C\CSc1nnnn1-c1ccccc1)/CSc1nnnn1-c1ccccc1 | 27 | 6 | -16 | 4 | 15 | 10
NC(=S)NCc1cccnc1 | -9 | -4 | -5 | 7 | -25 | -1
Cc1ccc(OCc2cc(C(=O)N3CCc4[nH]cnc4C3c3ccccn3)no2)cc1C (stereo not drawn) | -10 | -4 | -8 | 12 | 20 | -9
COc1ccc(NS(=O)(=O)c2cccc(C(=O)N/N=C(\C)c3ccncc3)c2)cc1 | -2 | -2 | -7 | -20 | 11 | -2
CC(C)(C)c1cc(NCc2ccccn2)n2ncc(-c3ccccc3)c2n1 | -46 | -24 | 78* | / | 48 | -11
Cc1ccc2c(c1)nnn2C1CCN(S(=O)(=O)c2ccc(C(=O)O)cc2)CC1 | 10 | -1 | -19 | 5 | 3 | -3
OCCN1CCN(CC/C=C2/c3ccccc3CSc3ccccc32)CC1 | -49 | 6 | 26 | 103* | 25 | -38
C[C@@H]1CCC(=O)N(CC[C@H](Sc2ccc(Br)cc2)c2ccccc2)CC1 | -22 | 5 | 97* | / | 21 | -16
Cc1cc(C(=O)N/N=C/C=C/c2cccc([N+](=O)[O-])c2)n[nH]1 | 5 | -5 | -1 | -1 | -20 | -6
COc1cc(/C=N/N(c2ccccc2)c2ccccc2)ccc1O | -2 | -13 | 99* | -5 | 6 | 2
Clc1ccc(-c2nnc(NC3=NCCCCC3)o2)cc1 | -210 | -31 | 8 | 75* | 20 | -40
CCOC(=O)N1CCN(CC(=O)Nc2ccccc2C(=O)Nc2ccccc2)CC1 | 4 | -7 | / | / | 20 | 19
Cc1ccccc1NC(=O)CCN1CCN(Cc2ccccc2)CC1 | 6 | -1 | -5 | 2 | 19 | -10
O=C1CCC(C(=O)Nc2cccc(S(=O)(=O)N3CCOCC3)c2)N1 (stereo not drawn) | 7 | -7 | -9 | -16 | -8 | 5
COc1cc(/C=C2\SC(=S)NC2=O)ccc1OS(=O)(=O)c1ccccc1 | -13 | / | 97* | -10 | 0 | -11
CCOC(=O)c1[nH]c2c(c1C)C(=O)CC(c1ccc(OCC)c(OC)c1)C2 (stereo not drawn) | 16 | 8 | 2 | -15 | 24 | 3
COc1ccccc1-c1noc(CCCC(=O)NC2CCCC2)n1 | 6 | 24 | / | -10 | -6 | 11
CCCCCCc1cc2cc(-c3nnc(-c4cc(OC)c(OC)c(OC)c4)o3)c(=O)oc2cc1O | 9 | 12 | 77* | 2 | 10 | 10
CC(C)(C)c1ccc(C(=O)CC(Sc2ccc(Cl)cc2)C(=O)O)cc1 (stereo not drawn) | 14 | -7 | 79* | -37 | 7 | 1
Cc1ccc(NC(=S)Nc2ccc(C(C)C)cc2)cc1S(=O)(=O)N1CCCCCC1 | -123 | 3 | 75* | -32 | 0 | 49
CC(=O)Nc1ccc(OCC(O)CN2CCN(c3cc(Cl)ccc3C)CC2)cc1 (stereo not drawn) | -9 | 4 | 84* | 15 | 11 | 13
COc1ccc(Br)cc1/C=C/C(=O)Nc1ccc2ccccc2c1 | -5 | 1 | 77* | -91 | 16 | -23
O=Nc1c(O)n(Cc2ccc(Cl)c(Cl)c2)c2ccccc12 | -19 | 9 | 84* | 11 | 49 | 2
Cc1cccc2sc(NC(=O)C3c4ccccc4Oc4ccccc43)nc12 | 14 | 12 | 126* | 14 | 35 | -3
COc1ccc(Nc2cc(C)nc3ccc(OC)cc23)cc1 | -48 | 15 | 12 | -10 | 11 | -5
SMILES | 697 NFkB inh | Gli-Sufu antag | CSC inhib | aSyn UTR inh | Mdm2 MdmX PPI | Jurkat NFkB inh
CC(C)(C)N(NC(=O)Nc1ccc(F)cc1)C(=O)c1ccccc1 | -12 | -6 | / | 14 | -23 | 9
COc1ccc(C([O-])=Nc2ccc[n+](-c3nc4ccccc4nc3NS(=O)(=O)c3ccccc3)c2)cc1 | 35 | / | -16 | 84* | 49 | -10
O=C(Cc1ccccc1)NNc1ccc2ccccc2c1 | -42 | 4 | 88* | -101 | 28 | -31
O=C1CC(N(CCc2ccccc2)C(=S)Nc2ccccc2)C(=O)N1c1ccccc1 (stereo not drawn) | -21 | -11 | 79* | 14 | 30 | -45
Cc1ccc(-n2c(-c3ccc(Br)cc3)c[n+]3c2CCc2ccc4cccnc4c2-3)cc1 | / | 87* | 64 | 86* | / | /
O=[N+]([O-])c1ccc(NC(c2ccccc2)c2ccc3cccnc3c2O)cc1 (stereo not drawn) | / | 70* | / | / | / | /
O=[N+]([O-])c1ccc(N/N=C/c2c[nH]c3ccccc23)cc1 | 7 | 3 | 96* | -139 | 25 | 47
CC1(C)CC(=O)c2sc(NC(=O)c3ccccc3)nc2C1 | -103 | / | -6 | -78 | -122 | -127
CCCCCCSc1ccc(-c2nc3ccccn3c2NCCCC)cc1 | -1 | 14 | 86* | -113 | -19 | 8
CC(C)(C)C1CCc2c(sc(NC(=O)CSc3ncn[nH]3)c2C#N)C1 (stereo not drawn) | -11 | 3 | 93* | 3 | 32 | -10
COc1cccc(Nc2nc(-c3cccs3)nc3ccccc23)c1 | 3 | -3 | 89* | 7 | 24 | -16
Cc1ccc(C(=O)Nc2ccc3c(c2)OCCO3)c(C)c1 | -160 | -68 | -3 | 73* | 48 | -20
Fc1ccc(CSc2ncnc3scc(-c4ccccc4)c23)cc1 | -5 | -1 | 26 | 39 | 11 | 2
COCc1ccc(C(=O)Nc2ccccc2C(=O)NCc2cccnc2)cc1 | 0 | -3 | -13 | -5 | 19 | 1
O=C(NNc1c2ccccc2nc2ccccc12)c1ccccc1O | 13 | 10 | ? | -93 | 37 | 4
CCCCNC(=O)OCCNC(=O)NC | -24 | 7 | 7 | -1 | -11 | 5
CCOc1ccc(C(=O)Nc2cccc(-c3nc4ccccc4[nH]3)c2C)cc1[N+](=O)[O-] | 8 | 18 | -18 | 8 | 13 | 5
CCCCNc1c(-c2ccc(-c3cccc(Cl)c3)cc2)nc2ccccn12 | -29 | -34 | 97* | -105 | -43 | -33
CN(CC(=O)Nc1ccc(Cl)c(Cl)c1)CC(=O)Nc1ccc2c(c1)OCO2 | 7 | 5 | 80* | / | 2 | 3
Cc1ccc(/C=C/C(=O)NCCc2ccccc2)o1 | -37 | 1 | 75* | -99 | -41 | -14
Cc1nc(N2CCC(C)CC2)c2nnn(Cc3ccccc3)c2n1 | -1 | 2 | -3 | -5 | 9 | -13
CC(=O)Nc1ccc(OCC(O)CN2CCN(c3ccc(C)c(Cl)c3)CC2)cc1 (stereo not drawn) | -10 | -2 | 120* | 39 | 0 | 8
COc1ccc(C2C(C#N)=C(N)Oc3cc(O)ccc32)cc1C (stereo not drawn) | 6 | -5 | 6 | -9 | 15 | 1
COc1ccc2oc(C(=O)OCC(=O)NC3(C#N)CCCC3)c(C)c2c1 | 14 | -4 | / | -15 | 21 | 0
